# Screening data deposited in PubChem BioAssay by several laboratories.
# An excerpt weighted towards active compounds, which were near 2.8% of everything screened.
# MITF TRPM1 inh = inhibitors of MITF-driven TRPM1 promoter in melanoma cells | AID 488899 | actives 0.83% (n = 330,000) | inhibition, % at 12.5 µM | SK-MEL-5 TRPM1 promoter luciferase, 24 h;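 active = mean inhibition across replicates of 60% or more, whatever share of single replicates reaches that level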
# LMP1 NFkB inh = inhibitors of Epstein-Barr LMP1-induced NF-kappaB reporter | LMP1-induced NF-kappaB luciferase reporter cells, luminescence | inhibition, % at 12.5 µM | actives 0.69% (n = 350,000); in the data active = inhibition above about 41%;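 also: 0% = neutral control wells and 100% = reference inhibitor control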
# Shn3 3UTR inh = reduces Shn3 3'UTR luciferase signal in osteoblasts. AID 588674. actives 0.52% (n = 360,000). inhibition, % at 12.5 µM. Clone20 osteoblast Shn3 3'UTR firefly luciferase, 24 h;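 active = mean inhibition of at least 75% with every replicate also reaching 75%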;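 also: 0% = median of neutral control wells and 100% = pilot-screen positive control compound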
# Peg3 promoter = Peg3 promoter activity inhibition. AID 588405. inhibition, % at 20 µM. actives 1.7% (n = 360,000). HeLa PEG-Prom luciferase reporter, luminescence, overnight;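 active = inhibition of at least 50% at 20 µM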
# PAX8 inh HTS = PAX8 transcriptional activity inhibition; RMG-I TPO-luciferase reporter, SteadyGlo, 24 h; inhibition, % at 12.6 µM; actives 1.2% (n = 360,000);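 active = mean replicate inhibition at least 60% with every replicate also reaching 60%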;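 also: luciferase light reporting Pax8 driven TPO promoter activity; plate controls were median of neutral control wells for no effect and mitoxantrone controls for full effect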
# HIF-2a block = HIF-2a inhibition | 786-0 RCC cells HIF-2a reporter, luciferase luminescence, overnight | inhibition, % at 18.8 µM | actives 0.72% (n = 360,000) | AID 624352;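 active = inhibition of the luminescence signal of 40% or more relative to plate controls, in a single-dose primary screen at 18.75 µM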
# The depositor's hits bear a star; ? = inconclusive; / = no result given; ! = not confirmed by another sample.
SMILES,MITF TRPM1 inh,LMP1 NFkB inh,Shn3 3UTR inh,Peg3 promoter,PAX8 inh HTS,HIF-2a block
C/C(=N\Nc1cccc2cccnc12)c1ccccn1,-47,-42,12,-113,-63,-50
O=C(c1cc(-c2ccccc2Cl)nc2ccc(Br)cc12)N1CCN(c2ccccn2)CC1,33,-1,21,92*,-2,15
COc1ccc2c3c([nH]c2c1)[C@H](CO)N(C(=O)c1ccccc1)CC31CN(C(=O)c2cccc(F)c2)C1,/,/,/,/,13,/
Cc1ccc(S(=O)(=O)Nc2ccc3c(c2)C(=O)N([C@H](C)CO)C[C@H](C)[C@@H](CN(C)S(=O)(=O)c2ccc(C)cc2)OCCCC[C@H](C)O3)cc1,/,/,/,/,83*,/
O=C(c1cccc(OCc2ccccc2)c1)N1CCOCC1,-6,1,-4,-30,-7,-35
C[N+](C)(C)CCCCCC[N+](C)(C)C,-2,-10,0,-5,-2,-2
CCSc1ccccc1C(=O)n1nnc2ccccc21,69*,-1,73,70*,/,26
CO[C@H]1CN(C)C(=O)c2cc(NC(C)=O)ccc2OC[C@H](C)N(C(=O)C2CCC2)C[C@@H]1C,/,/,/,/,-5,/
COc1ccc(OC)c(S(=O)(=O)Nc2cccc3c(O)cccc23)c1,/,/,-11,25,15,15
Cc1ccc(C#N)c(SCc2cc3c(cc2Cl)OCO3)n1,-14,-7,14,1,/,-40
Cc1cnc(NC(=O)CSc2nnc(C)n2N)s1,1,-2,-20,-1,130*,-1
CCCC(=O)Nc1ccc2c(c1)C(=O)N(C)[C@@H]1CC[C@@H](CC(=O)NC3CCCC3)O[C@H]1CO2,/,/,/,/,6,/
CN1C(=O)c2cc(NC(=O)c3cccc(Cl)c3)ccc2OC[C@@H]2O[C@H](CC(=O)NC3CCCCC3)CC[C@@H]21,/,/,/,/,76*,/
COc1ccc(CN(C)C[C@@H]2Oc3ccc(NC(=O)Nc4cccc5ccccc45)cc3C(=O)N([C@H](C)CO)C[C@@H]2C)cc1,/,/,/,/,-5,/
C[C@H]1CCCCO[C@H](CN(C)Cc2ccc(C(F)(F)F)cc2)[C@@H](C)CN([C@@H](C)CO)C(=O)c2cc(NS(=O)(=O)c3cccs3)ccc2O1,/,/,/,/,81*,/
C[C@@H]1CCCCO[C@H](CN(C)C(=O)c2ccncc2)[C@@H](C)CN([C@H](C)CO)C(=O)c2cc(NC(=O)c3ccccc3)ccc2O1,/,/,/,/,-15,/
Cc1nc(SCC(=O)O)c2oc3ccccc3c2n1,9,-7,-12,6,20,21
O=C(N/N=C/c1cc(Cl)cc([N+](=O)[O-])c1O)c1ccc2c(c1)OCO2,6,13,-10,3,14,-39
C[C@H](CO)N1C[C@H](C)[C@@H](CN(C)Cc2ccc(C(F)(F)F)cc2)OCCCC[C@H](C)Oc2ccc(NC(=O)Nc3ccc(F)cc3)cc2C1=O,/,/,/,/,88*,/
OCCN1CCOCCOc2ccccc2OCCOCC1,15,0,-2,2,12,23
Cc1ccc(C(=O)CN2/C(=C(\O)c3ccccc3)C(=O)c3ccccc3S2(=O)=O)c(C)c1,-5,1,30,13,/,19
N#C[C@H]1[C@H](c2ccc(C#CC3CCCCC3)cc2)[C@H](CO)N1C(=O)Nc1ccc(F)cc1,/,/,/,/,92*,/
O=C(C[C@H]1C[C@@H]2c3cc(NC(=O)c4cccnc4)ccc3O[C@@H]2[C@H](CO)O1)NCC1CC1,/,/,/,/,-21,/
COc1ccc(NC(=O)N(C)C[C@H]2OCc3cn(nn3)CCCC(=O)N([C@@H](C)CO)C[C@H]2C)c(OC)c1,/,/,/,/,-6,/
CN1CCN(C(=O)C[C@H]2C=C[C@H](NC(=O)c3ccc4c(c3)OCO4)[C@@H](CO)O2)CC1,/,/,/,/,-12,/
SMILES,MITF TRPM1 inh,LMP1 NFkB inh,Shn3 3UTR inh,Peg3 promoter,PAX8 inh HTS,HIF-2a block
COc1ccc(/C=N/Nc2cc(C)nc3ccccc23)cc1,78*,-1,11,103*,1,-22
N#Cc1c(N)n(C2OC(CO)C(O)C2O)c2ncnc(N)c12 (centres undefined),71*,66*,65,96*,109*,71*
Cc1ccc(NC(=O)C2CCCN(S(=O)(=O)c3c(C)noc3C)C2)cc1 (centres undefined),4,1,85*,14,2,16
CN(C)CC(CCC(CN(C)C)C(=O)c1ccccc1)C(=O)c1ccccc1 (centres undefined),97*,84*,98*,109*,/,94*
COc1ccc(C2c3ccc4ccccc4c3Oc3ncn(CCO)c(=N)c32)cc1 (centres undefined),78*,-4,30,103*,/,8
C[C@H](CO)N1C[C@H](C)[C@H](CN(C)S(=O)(=O)c2ccc(F)cc2)Oc2ccc(NC(=O)Cc3ccccc3)cc2CC1=O,/,/,/,/,-5,/
Cc1ccc(S(=O)(=O)N2CC[C@@H]3[C@@H](CO)N(C)c4ccc(C#Cc5cccnc5)cc4[C@@H]32)cc1,/,/,/,/,12,/
Cc1ccc(C(=O)Nc2nnc(-c3ccc(C(C)(C)C)cc3)s2)cc1,-11,57*,-18,-26,/,-29
Cc1onc(-c2ccccc2Cl)c1C(=O)N1CCC(Cc2ccccc2)CC1,14,19,89*,21,22,12
C[C@@H]1CN([C@H](C)CO)C(=O)Cc2cc(NC(=O)Nc3ccc(F)cc3)ccc2O[C@H]1CN(C)C(=O)Nc1ccc(C(F)(F)F)cc1,/,/,/,/,80*,/
COc1ccc(-c2cc(C3CCN(c4ccc(C(C)=O)cc4[N+](=O)[O-])CC3)[nH]n2)cc1,19,4,?,25,85*,5
CN1CCN(C(=O)C[C@H]2C=C[C@H](NS(=O)(=O)c3cccc(F)c3)[C@H](CO)O2)CC1,/,/,/,/,-11,/
NC(CCc1ccccc1)c1csc(Nc2ccc(C(=O)NCCCO)cn2)n1 (centres undefined),/,/,-6,7,/,9
CN1CCN(C2Cc3ccc(F)cc3Sc3cc(F)c(Cl)cc32)CC1 (centres undefined),3,-10,/,107*,4,0
Cc1cccc2cc3c(N)c(C(=O)Nc4ccc(N5CCOCC5)cc4)sc3nc12,3,10,57,56*,/,-21
COc1ccc(CCn2c(=S)[nH]c3cc(C(=O)NCc4ccco4)ccc3c2=O)cc1OC,91*,24,65,51*,/,17
O=C(C[C@@H]1C/C=C\C[C@@H](NC(=O)OCC2c3ccccc3-c3ccccc32)C(=O)OC[C@@H](Cc2ccccc2)NC1=O)NCCO,-4,9,58,22,8,14
CCCCOC(=O)Cn1c(=O)n(CC(=O)OCCCC)c2ccccc21,5,2,-18,1,/,17
COc1cc(/C=C2/C(=O)c3cccc([N+](=O)[O-])c3C2=O)c(Br)cc1O,49,-14,10,110*,-7,96*
